# Hits are enriched below; roughly 7.8% of the tested compounds scored in any of these assays.
# MITF inhib = inhibitors of MITF; TRPM1 promoter luciferase, luminescence, 24 h; inhibition, % (no concentration beside the values); 37,000 tested, 0.28% active; in the data active = inhibition above about 85%; inconclusive = no clear call, values can overlap the other calls; inactive = below about 68%;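 note: human melanocyte line stably carrying TRPM1 promoter luciferase reporter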
# NOMO-1 viab = STK33 inhibitor candidate reducing NOMO-1 cell viability; 37,000 tested, 7.5% active; AID 2330; NOMO-1 AML viability, CellTiter-Glo luminescence, 72 h; inhibition, % (concentration not given with the values); in the data active = inhibition above about 80%; inconclusive = no clear call, values can overlap the other calls
# Hedgehog inh = Sonic Hedgehog pathway inhibition. inhibition, % (test concentration not listed). Shh-LIGHT2 Gli-luciferase reporter, 30 h. 22,000 tested, 2.1% active;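 active = mean inhibition across valid replicates above about 65%, limit read from the data; inconclusive = mean under the limit, yet half or more replicates past it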;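 note: pathway switched on by Shh-conditioned medium diluted 1 in 25 in low serum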
# Hits are given with their value; – = inactive; ? = inconclusive; · = no result given.
SMILES,MITF inhib,NOMO-1 viab,Hedgehog inh
CC(Oc1ccc(Cl)cc1Cl)C(=O)Nc1ccc2oc(-c3cccnc3)nc2c1 (configuration not stated),–,–,·
CCOc1ccc(N2C(=O)CC(SCc3nc4ccccc4[nH]3)C2=O)cc1 (configuration not stated),–,–,·
Cc1ccc(S(=O)(=O)Nc2ccc3c(c2)CC(=O)N([C@H](C)CO)C[C@@H](C)[C@@H](CN(C)S(=O)(=O)c2ccc(C)cc2)O3)cc1,–,–,–
COc1ccc(/C=C/C(=O)NC(C)(C)C)cc1,–,–,–
C[C@H]1CN([C@@H](C)CO)C(=O)Cc2cc(NC(=O)Nc3ccc(C(F)(F)F)cc3)ccc2O[C@H]1CN(C)S(=O)(=O)c1ccccc1,–,102.0,–
COc1ccc(S(=O)(=O)Nc2cccc3c2O[C@@H](CN(C)Cc2ccc(C(F)(F)F)cc2)[C@@H](C)CN([C@H](C)CO)C3=O)cc1,–,96,–
C[C@@H]1CN([C@H](C)CO)C(=O)Cc2cc(NC(=O)Nc3ccc(C(F)(F)F)cc3)ccc2O[C@@H]1CN(C)S(=O)(=O)c1ccc(F)cc1,–,89.5,–
COc1ccc(CN(C)C[C@@H]2Oc3c(NC(=O)Nc4ccc(C(F)(F)F)cc4)cccc3C(=O)N([C@@H](C)CO)C[C@H]2C)cc1,–,116,–
CCCCCCCCN1C(=O)C(C(C)=O)=C(C)C1(C)O (configuration not stated),–,98,–
COc1ccc(CN(C)C[C@H]2Oc3ccc(NC(=O)Nc4cccc5ccccc45)cc3C(=O)N([C@@H](C)CO)C[C@@H]2C)cc1,–,–,–
CNC[C@@H]1Oc2ccc(NC(=O)C3CCCCC3)cc2CC(=O)N([C@H](C)CO)C[C@H]1C,–,–,–
Cc1ccc(S(=O)(=O)Nc2ccc3c(c2)C(=O)N([C@H](C)CO)C[C@H](C)[C@H](CN(C)Cc2ccc(-c4ccccc4)cc2)O3)cc1,–,–,–
C[C@@H]1CN([C@H](C)CO)C(=O)c2cc(NC(=O)Nc3ccc(F)cc3)ccc2O[C@@H]1CN(C)CC1CCCCC1,–,–,–
C[C@H](CO)N1C[C@H](C)[C@H](CN(C)S(=O)(=O)c2ccc(Cl)cc2)Oc2c(NC(=O)NC3CCCCC3)cccc2C1=O,–,120.4,122.4
CNC[C@H]1Oc2c(NC(=O)Nc3c(C)noc3C)cccc2C(=O)N([C@H](C)CO)C[C@H]1C,–,–,–
COC(=O)c1c(NC(=O)CN(c2cccc(Br)c2)S(C)(=O)=O)sc2c1CCCC2,–,–,·
CNC[C@H]1Oc2ccc(NS(=O)(=O)c3c(C)noc3C)cc2CC(=O)N([C@@H](C)CO)C[C@@H]1C,–,–,–
C[C@H]1CN([C@@H](C)CO)C(=O)Cc2cc(NC(=O)Nc3ccc(F)cc3)ccc2O[C@@H]1CN(C)S(=O)(=O)c1ccc(Cl)cc1,–,–,–
C[C@@H]1CN([C@H](C)CO)C(=O)c2cc(NC(=O)NC3CCCCC3)ccc2O[C@H]1CN(C)S(=O)(=O)c1ccc(F)cc1,–,–,·
CC(C)(C)c1cc(NC(=O)CSc2nnnn2-c2ccccc2)cc(C(C)(C)C)c1,–,–,·
C[C@@H]1CCCCO[C@H](CN(C)C(=O)C2CCCCC2)[C@@H](C)CN([C@H](C)CO)C(=O)c2cc(NC(=O)CCC(F)(F)F)ccc2O1,–,–,–
C[C@@H]1CN([C@H](C)CO)C(=O)c2cc(NC(=O)Nc3cccc4ccccc34)ccc2O[C@@H]1CN(C)Cc1ccc(C(F)(F)F)cc1,–,?,–
N=C1S/C(=C/c2ccccc2)C(=O)N1c1nonc1N,–,–,–
C[C@H](CO)N1C[C@H](C)[C@H](CN(C)C(=O)Nc2ccc3c(c2)OCO3)Oc2c(NS(=O)(=O)c3ccc(F)cc3)cccc2C1=O,–,–,–
C[C@@H]1CN([C@@H](C)CO)C(=O)c2cccc(NC(=O)CCCCCC(=O)Nc3ccccc3N)c2O[C@@H]1CN(C)Cc1ccc(Oc2ccccc2)cc1,–,126.2,·
SMILES,MITF inhib,NOMO-1 viab,Hedgehog inh
O=C(COc1ccc2c(-c3ccccc3)cc(=O)oc2c1)Nc1cc(C(F)(F)F)ccc1Cl,–,?,·
C[C@H](CO)N1C[C@H](C)[C@@H](CN(C)C(=O)Nc2ccc3c(c2)OCO3)Oc2c(NC(=O)c3cnccn3)cccc2C1=O,–,–,–
C[C@H]1CN([C@@H](C)CO)C(=O)c2cc(NC(=O)CCC(F)(F)F)ccc2O[C@@H]1CN(C)S(=O)(=O)c1ccccc1,–,–,–
O=c1cc(N2CCOCC2)oc2c1ccc1ccccc12,–,–,–
C[C@@H]1CN([C@@H](C)CO)C(=O)c2cc(NS(=O)(=O)c3ccc(F)cc3)ccc2O[C@@H]1CN(C)Cc1ccc(-c2ccccc2)cc1,–,111,·
COCCNC(=O)c1c(NC(=O)c2nc(SC)ncc2Cl)sc2c1CCCC2,–,138,·
C[C@H]1CN([C@@H](C)CO)C(=O)c2cccc(NS(=O)(=O)c3ccc(F)cc3)c2O[C@@H]1CN(C)Cc1ccccc1,–,–,–
C[C@@H]1CN([C@@H](C)CO)C(=O)c2cccc(NC(=O)Nc3ccc(C(F)(F)F)cc3)c2O[C@@H]1CN(C)Cc1ccc(Oc2ccccc2)cc1,–,95,–
C[C@@H]1CN([C@@H](C)CO)C(=O)c2cccc(NC(=O)Nc3ccccc3)c2O[C@@H]1CN(C)Cc1ccc(Oc2ccccc2)cc1,–,–,–
CCOC(=O)C1CCN(C(c2cccc(Cl)c2)c2c(NC(C)=O)sc3c2CCCC3)CC1 (configuration not stated),–,109,–
C[C@@H]1CCCCO[C@@H](CN(C)Cc2ccc(C(=O)Nc3ccccc3N)cc2)[C@@H](C)CN([C@H](C)CO)C(=O)c2cc(NS(=O)(=O)c3ccc(Cl)cc3)ccc2O1,–,127,·
C[C@H]1CN([C@@H](C)CO)C(=O)c2cccc(NC(=O)Nc3ccc(C(F)(F)F)cc3)c2O[C@H]1CN(C)Cc1ccc(Oc2ccccc2)cc1,–,–,–
COc1ccc(S(=O)(=O)Nc2cccc3c2O[C@H](CN(C)CC2CCCCC2)[C@@H](C)CN([C@@H](C)CO)C3=O)cc1,–,–,–
CC(C)NC(=O)N(C)C[C@H]1Oc2ccc(NC(=O)Nc3ccc(C(F)(F)F)cc3)cc2CC(=O)N([C@H](C)CO)C[C@H]1C,–,?,–
COc1ccc(NC(=O)Nc2ccc3c(c2)CC(=O)N([C@H](C)CO)C[C@H](C)[C@H](CN(C)C(=O)Nc2cccc4ccccc24)O3)cc1,–,–,–
CCn1c(SCC(=O)Nc2cccc(Br)c2)nnc1-c1ccc(Cl)cc1Cl,–,–,·
Cc1ccc(S(=O)(=O)N(C)C[C@@H]2OCCCC[C@@H](C)Oc3ccc(NC(=O)c4ccccc4)cc3C(=O)N([C@H](C)CO)C[C@@H]2C)cc1,–,?,–
C[C@H](CO)N1C[C@H](C)[C@H](CN(C)Cc2ccc(Cl)c(Cl)c2)Oc2c(NC(=O)c3nc4ccccc4s3)cccc2C1=O,–,104,–
CC(C)NC(=O)N(C)C[C@H]1Oc2ccc(NC(=O)CCCN(C)C)cc2C(=O)N([C@@H](C)CO)C[C@@H]1C,–,–,–
O=C(CSc1ccccc1C(=O)O)c1ccc(Cl)cc1,–,–,–
CC(Oc1ccc(C(=O)Nc2ccc(Cl)cc2)cc1)C(=O)Nc1ccc(Br)cc1 (configuration not stated),–,136,·
COc1ccc(NC(=O)Nc2cccc3c2O[C@@H](CN(C)Cc2ccc(Oc4ccccc4)cc2)[C@@H](C)CN([C@H](C)CO)C3=O)cc1,–,116.8,–
OCCCc1n[nH]c(=S)n1-c1ccccc1,–,–,·
O=C(NC(=S)Nc1cccc(-c2ccc(CO)o2)c1)c1cc2ccccc2o1,–,–,·
C[C@@H]1CN([C@H](C)CO)C(=O)Cc2cc(NC(=O)NC3CCCCC3)ccc2O[C@H]1CN(C)Cc1ccc(C(=O)Nc2ccccc2N)cc1,–,–,·
COc1ccc(CN(C)C[C@@H]2Oc3c(NC(=O)Nc4c(C)noc4C)cccc3C(=O)N([C@@H](C)CO)C[C@H]2C)cc1,–,–,–
Cc1c(C)c(C)c2[nH]c(SCc3nc(-c4ccc(Cl)cc4)no3)nc2c1C,–,–,–
Cc1noc(C)c1NC(=O)Nc1ccc2c(c1)C(=O)N([C@H](C)CO)C[C@@H](C)[C@@H](CN(C)C(=O)Nc1c(C)noc1C)O2,–,–,–
